High-throughput results from PubChem BioAssay.
GLS inhibitor: glutaminase GLS (human) inhibition. O94925. GLS enzymatic activity, qHTS titration. 410,000 compounds, 0.21% hits. Potency, µM (highest dose often 45.5 µM), hits mostly inhibitors. AID 624170
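Compounds were pin-transferred onto hKGA, after which L-glutamine (1 mM solution) and a detection mix of glutamate oxidase, HRP and Amplex Red were added. Initial and 30 min RT fluorescence reads were collected.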
HP1b binding inh: inhibitors of HP1-beta chromodomain binding to methylated histone tails; P83916; AlphaScreen HP1-beta / biotin-H3K9me3 peptide binding; Potency, µM (doses to about 114 µM), hits mostly inhibitors; 390,000 compounds, 0.56% hits; note: nearly all actives have a fitted effect of over 70% in size
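AlphaScreen: HP1-beta (50 nM) preformed 30 min with biotin-H3(1-18)K9me3 peptide (50 nM) in PBS pH 7.4, 0.01% Tween-20. Compound added for 30 min at RT, then streptavidin donor/nickel chelate acceptor beads (10 ug/mL) for 30 min.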
JMJD2A Tudor inh: JMJD2A Tudor domain (human) inhibition | AID 504339 | Potency, µM (series often up to 114 µM), most hits filed as inhibitors | 390,000 compounds, 4.4% hits | AlphaScreen JMJD2A-Tudor / H3K4me3 peptide binding; note: nearly all actives have a fitted effect of over 50% in size
G9a inh: G9a (human) methyltransferase inhibition. Q96KQ7. G9a H3K9 monomethylation, AlphaScreen, 2 h. Potency, µM (highest dose often 102 µM), hits mostly inhibitors. 350,000 compounds, 8.8% hits. AID 504332; note: nearly all actives have a fitted effect of over 75% in size
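Enzyme 20 nM + cpd, 15 min RT; add b-H3K9 pep 500 nM / SAM 20 uM; 2 h RT; anti-H3K9me1 Ab 0.5 ug/mL + SA donor / anti-rabbit acceptor beads 20 ug/mL each, 10 min; AlphaScreen read.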
BAZ2B block: inhibitors of human BAZ2B bromodomain | Q9UIF8 | AlphaScreen BAZ2B-H3K14Ac peptide displacement | Potency, µM (top dose mostly 114 µM), most hits filed as inhibitors | 360,000 compounds, 4.4% hits; note: nearly all actives have a fitted effect of over 60% in size
Target sequence (Q9UIF8 whole entry, looked up): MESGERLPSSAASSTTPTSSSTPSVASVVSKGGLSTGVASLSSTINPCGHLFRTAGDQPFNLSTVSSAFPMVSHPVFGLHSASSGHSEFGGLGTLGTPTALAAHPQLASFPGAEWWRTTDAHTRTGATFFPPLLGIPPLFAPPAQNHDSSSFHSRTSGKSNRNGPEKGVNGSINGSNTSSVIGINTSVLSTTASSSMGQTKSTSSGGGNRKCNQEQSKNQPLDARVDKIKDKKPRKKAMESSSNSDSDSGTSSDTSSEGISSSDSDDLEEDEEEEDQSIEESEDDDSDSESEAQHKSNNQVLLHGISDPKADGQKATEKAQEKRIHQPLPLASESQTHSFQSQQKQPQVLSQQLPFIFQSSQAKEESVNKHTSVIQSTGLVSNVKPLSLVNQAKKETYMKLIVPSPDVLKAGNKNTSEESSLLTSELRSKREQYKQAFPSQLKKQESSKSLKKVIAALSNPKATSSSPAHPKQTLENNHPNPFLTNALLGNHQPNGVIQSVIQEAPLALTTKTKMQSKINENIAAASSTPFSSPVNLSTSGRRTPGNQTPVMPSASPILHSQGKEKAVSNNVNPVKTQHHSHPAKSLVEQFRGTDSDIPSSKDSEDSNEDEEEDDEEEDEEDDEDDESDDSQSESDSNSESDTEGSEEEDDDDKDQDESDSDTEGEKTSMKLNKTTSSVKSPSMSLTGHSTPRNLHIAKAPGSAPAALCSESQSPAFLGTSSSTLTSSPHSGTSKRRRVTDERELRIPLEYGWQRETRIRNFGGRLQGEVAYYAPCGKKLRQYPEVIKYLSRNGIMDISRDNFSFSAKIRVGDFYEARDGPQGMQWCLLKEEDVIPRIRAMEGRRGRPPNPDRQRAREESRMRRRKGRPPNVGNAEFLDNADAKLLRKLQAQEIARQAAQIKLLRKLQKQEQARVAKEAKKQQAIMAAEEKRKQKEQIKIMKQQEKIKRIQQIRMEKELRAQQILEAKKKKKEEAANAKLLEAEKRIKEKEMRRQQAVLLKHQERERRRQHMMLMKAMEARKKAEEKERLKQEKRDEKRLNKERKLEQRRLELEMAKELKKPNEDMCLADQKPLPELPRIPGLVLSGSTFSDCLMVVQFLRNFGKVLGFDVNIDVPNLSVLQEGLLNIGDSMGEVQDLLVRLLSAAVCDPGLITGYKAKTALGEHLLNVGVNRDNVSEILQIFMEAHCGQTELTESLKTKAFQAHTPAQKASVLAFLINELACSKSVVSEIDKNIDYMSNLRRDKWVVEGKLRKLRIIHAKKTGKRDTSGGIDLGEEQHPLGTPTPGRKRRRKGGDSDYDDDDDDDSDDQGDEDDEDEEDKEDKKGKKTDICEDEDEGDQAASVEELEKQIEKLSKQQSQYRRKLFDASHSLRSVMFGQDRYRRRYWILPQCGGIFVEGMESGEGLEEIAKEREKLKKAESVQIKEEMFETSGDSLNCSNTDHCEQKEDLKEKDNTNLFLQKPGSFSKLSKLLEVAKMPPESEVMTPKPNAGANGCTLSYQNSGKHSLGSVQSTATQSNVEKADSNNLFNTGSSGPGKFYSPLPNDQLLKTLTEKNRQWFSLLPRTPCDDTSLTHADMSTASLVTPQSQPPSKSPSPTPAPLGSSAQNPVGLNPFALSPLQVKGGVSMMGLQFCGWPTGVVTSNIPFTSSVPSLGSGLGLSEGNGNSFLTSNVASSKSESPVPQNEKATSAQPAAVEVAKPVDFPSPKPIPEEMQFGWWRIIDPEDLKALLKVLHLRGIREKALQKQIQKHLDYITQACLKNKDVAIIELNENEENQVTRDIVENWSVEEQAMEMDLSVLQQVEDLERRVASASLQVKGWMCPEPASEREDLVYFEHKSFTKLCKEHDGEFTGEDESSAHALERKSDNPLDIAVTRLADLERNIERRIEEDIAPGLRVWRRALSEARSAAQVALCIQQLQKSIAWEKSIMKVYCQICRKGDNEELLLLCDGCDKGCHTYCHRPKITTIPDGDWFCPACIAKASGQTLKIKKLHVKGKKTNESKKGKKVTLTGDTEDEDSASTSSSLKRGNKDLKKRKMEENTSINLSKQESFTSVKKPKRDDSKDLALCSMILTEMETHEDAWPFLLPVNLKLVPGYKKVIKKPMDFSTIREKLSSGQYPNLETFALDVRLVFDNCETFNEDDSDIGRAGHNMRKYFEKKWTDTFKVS
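Compounds, titrated to a top concentration of 110 uM, were incubated 30 min at room temperature with preformed BAZ2B/acetyl-K14 H3 peptide complex (50 nM each). Proximity signal was measured by AlphaScreen after 20 min with beads.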
Numbers stand for hits; i = inactive; ? = inconclusive; nt = no result given; ! = a repeat was not active; [ ] = another dose, or the depositor's remark. Most compounds without a hit are left out; they make up all but 10% or so of the library. Calls come from the whole dose curve; as a rule, active = well fitted curve in the direction sought with a large enough effect; inconclusive = small, poorly fitted or top-dose-only effect, or another doubt; inactive = no such curve, though single readings can be large; an effect the other way counts as inactive or inconclusive.

SMILES | GLS inhibitor | HP1b binding inh | JMJD2A Tudor inh | G9a inh | BAZ2B block
C=CCN(CC(O)c1cccc([N+](=O)[O-])c1)C(C)CCc1ccccc1 (centres undefined) | i | i | i | nt | i
O=C1N(C2CCCC2)C[C@@H]2C[C@@H](c3cccn3-c3nccs3)N3CCC[C@@]123 | i | i | i | 50.1µM | i
Cc1ccc2nc(-c3ccc(NC(=O)COCC(=O)O)cc3)sc2c1 | i | i | i | 50µM | i
COC(=O)c1ccc(N2OC3(C)C=CC2CC3)cc1 (centres undefined) | i | i | i | 45µM | i
CCc1ccccc1NC(=O)c1ccc2nc(C(C)C)oc2c1 | i | i | i | i | i
COc1ccc(C2CC(=O)NC(NC(=O)c3ccc(Br)cc3)=N2)c(OC)c1OC (centres undefined) | i | i | i | i | i
Oc1ccc(N2CCN(C(c3ccc(Cl)cc3)c3nnnn3Cc3ccc(F)cc3)CC2)cc1 (centres undefined) | nt | ? | 40µM | nt | nt
O=C(c1cccc(NS(=O)(=O)c2ccc(F)cc2)c1)N1CCN(c2ccccc2)CC1 | i | i | i | i | i
COc1ccccc1Nc1nc(-c2c(C)[nH]c3ccccc23)cs1 | i | ? | 50.1µM | 14.1µM | 39.8µM
NS(=O)(=O)c1ccc(CCNC(=O)CCS(=O)(=O)c2ccc(Br)cc2)cc1 | ? | 17.8µM | 31.6µM | 28.2µM | 31.6µM
CCOc1ccc(Nc2ncnc3c2nc2n3CCCCC2)cc1 | i | i | i | i | i
Cc1csc(NC(=O)c2ccc3ccccc3n2)n1 | i | i | ? | i | i
O=[N+]([O-])c1cc(O)c2ncccc2c1 | i | i | 17.8µM | i | 5.62µM
Cc1cccc(Nc2ncc3c(n2)CC(c2ccco2)CC3=O)c1 (centres undefined) | i | i | i | i[12.7 µM] | i
COCC(C)NCc1ccc(C)cc1C (centres undefined) | i | i | 4.5µM | 11µM | i
CCN(CC)S(=O)(=O)c1ccc2c(c1)c(=O)c(C(=O)N1CCN(c3cccc(C)c3)C(C)C1)cn2C (centres undefined) | i | i | i | i | nt
COc1cc(C2NC(=O)c3c(sc4c3CCN(C)C4)N2)cc(OC)c1OC (centres undefined) | i | i | i | ? | i
CC1=C(c2ccccc2)[N+](=O)C2(CCCC2)N1[O-] | i | i | i | i | i
COc1ccc(-c2nc(C)c(CCNC(=O)C(=O)Nc3ccccc3F)s2)cc1 | i | i | i | i | i
Cc1cccc(C(=O)NCC(=O)NCC(c2cccs2)N2CCOCC2)c1 (centres undefined) | i | i | i | i[0.501 µM] | i
Cc1ccc2nc(NC(=O)C3CCN(S(=O)(=O)c4cc([N+](=O)[O-])ccc4Cl)CC3)sc2c1 | i | ? | 40µM | ? | 35µM
CCOC(=O)c1[nH]c2ccc(OC)cc2c1NC(=S)N1CCN(c2ccccc2OC)CC1 | i | i | ? | 79µM | i
Cc1ccc(C)c(NC(=S)c2nc3ccccc3s2)c1 | i | i | 14µM | ? | i
CCc1cccc2c1NC(=O)[C@]21[C@@H]2C(=O)N(Cc3ccccc3)C(=O)[C@@H]2[C@@H]2CCCN21 | i | i | i | 45µM | i
O=C(Nc1nc(=O)c2ccccc2s1)c1ccc(Cl)cc1 | i | i | i[11.4 µM] | 4µM | i
SMILES | GLS inhibitor | HP1b binding inh | JMJD2A Tudor inh | G9a inh | BAZ2B block
COc1ccc(Cl)cc1-n1c(=S)sc2c(=O)[nH]c(SCC(=O)C(C)(C)C)nc21 | i | i | i | i | i
O=S(=O)(c1ccc(NC(=S)Nc2ccc3c(c2)OCO3)cc1)N1CCOCC1 | i | i | i | ? | i
O=C1CC[C@H](C(=O)N[C@@H]2C[C@H]2c2ccccc2)N1 | i | nt | nt | i[12.7 µM] | nt
C/C(CC(=O)NCc1ccc(F)cc1)=N\NC(N)=S | i | ? | ? | ? | ?
COC(=O)c1nn(-c2ccc(OC)cc2)c(=O)cc1NN | i | i | i | 45µM | i
COc1ccc(C)cc1NC(=O)CSc1ccc(-c2ccco2)nn1 | i | i | ? | 40µM | ?
Cn1c(NN)nc2c1c(=O)n(Cc1ccccc1)c(=O)n2C | ? | i | i | 28µM | ?
Cc1cccc(NC(=S)N(C)C2CCCCC2)c1 | i | i | i | i | i
Cc1ccc(C)c(S(=O)(=O)N2C(=S)NC(=O)C2CC(C)C)c1 (centres undefined) | i | i | i | ? | i
Cc1ccc2c(=O)cc(C(=O)Nc3c(C(=O)Nc4cccc(Cl)c4)oc4ccccc34)oc2c1 | i | i | i | i | i
Cc1ccc(N2C(=O)C(CC(=O)Nc3ccc(F)cc3)N(CCC3=CCCCC3)C2=O)cc1 (centres undefined) | i | i | i | i | i
COc1ccc2[nH]c3ccccc3c2c1 | i | i | i | i | i
Cc1ccc(C(=O)OCC(=O)Nc2sccc2C(N)=O)cc1NC(=O)c1ccco1 | i | i | i | 0.89µM | i
CCOCCc1nn2c(=O)cc(COC(=O)c3ccc4c(c3)OCO4)nc2s1 | i | i | i | i | i
COc1ccc(C(=O)CSc2ccc(-c3ccc(C)cc3)nn2)cc1 | i | i | i | ? | i
Cc1nc(N2CCCCC2)c2ccsc2n1 | nt | ? | 0.79µM | 20µM | 5µM
OCc1ccc2c(c1)c(-c1ccc3c(c1)OCCO3)c(-c1ccccc1)n2-c1ccccc1 | i | i | 44.7µM | i[0.501 µM] | ?
O=C(Nc1cccc(-c2nn3c(=O)cc(N4CCNCC4)nc3s2)c1)c1ccncc1 | nt | nt | i | nt | nt
COc1ccc(NC(=O)c2cc(C3CCCCN3S(=O)(=O)Cc3ccccc3)on2)cn1 (centres undefined) | i | nt | nt | nt | nt
Cc1ccc(C2=NN(C(=O)CSc3nc4ncc(Cl)cc4[nH]3)C(c3ccco3)C2)cc1 (centres undefined) | i | i | i | 22µM | nt
CCCCNC(=O)c1sc(=S)n(-c2ccccc2OC)c1N | ? | ? | i | 16µM | i
Cc1ccnc2nc(C(=O)Nc3nc4ccccc4s3)nn12 | i | i | 16µM | i | i
Cn1cccc1C(=O)N1CCC[C@@]2(CCN(C(c3ccccc3)c3ccccc3)C2)C1 | nt | nt | nt | i[12.7 µM] | nt
Oc1c(CN2CCOCC2)cc(CN2CCOCC2)c(O)c1CN1CCOCC1 | i | 8.91µM | 7.94µM | nt | nt
COc1ccc(Br)c2oc(S)cc(=O)c12 | i | i | 35µM | 7.1µM | i
SMILES | GLS inhibitor | HP1b binding inh | JMJD2A Tudor inh | G9a inh | BAZ2B block
ON1C(c2ccc(Cl)cc2Cl)N(O)[C@H]2CCCC[C@H]21 (some centres undefined) | i | i | i | 50µM | i
COc1ccc(NC(=O)CSc2nnc(-c3ccco3)n2C)cc1 | i | i | i | i[12.7 µM] | i
CCOC(=O)c1[nH]c2ccccc2c1NC(=O)c1cc(Cl)ccc1Cl | i | i | i | i | i
COC(=O)N/N=C/c1cccs1 | i | i | i | i | i
COC(=O)CCC(=O)OC1(C)C(=O)C2=CN(c3ccc(OC)cc3)C(c3ccc(OC)cc3)=CC2=C(Br)C1=O (centres undefined) | i | ? | 39.8µM | nt | nt
O=C(Nc1ccc(Cl)cc1Cl)c1cc(S(=O)(=O)N2CCC3(CC2)OCCO3)ccc1F | i | i | i | i | i
C(=N\N(c1ccccc1)c1ccccc1)/c1ccc(N2CCOCC2)s1 | i | ? | ? | 13µM | ?
CCCOc1ccc(CNC(=S)Nc2ccccc2)cc1Cl | i | i | i | i | i
O=C1NC(=S)NC1=Cc1ccc(O)cc1 | i | i | i | nt | nt
O=C(NC(=S)NNC(=O)c1ccccc1O)c1cccc([N+](=O)[O-])c1 | i | i | 79µM | i[2.33 µM] | 45µM
